# Shiga toxin inh – blocks Shiga toxin action in Vero cells; Vero cells, Shiga toxin protein synthesis inhibition reporter; inhibition, % at 38.7 µM; 290,000 tested, 9.2% active; in the data active = inhibition mostly above about 28%, no sharp cut-off; inactive = mostly below about 43%; note: 0% is about no effect
# HCV inhibitor – HCV inhibition; 340,000 tested, 3.4% active; Potency, µM (doses to about 41.8 µM), for inactives: top-dose activity change, negative = inhibition, actives largely listed as inhibitors; Huh7.5.1 HCVcc-Cre infection, luciferase reporter, 44 h; note: potency is the fitted concentration of half-maximal effect; % is set by controls: 0 for no effect and ±100 for the full control effect
#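 Reporter virus HCVcc-Cre (~0.5 moi) infects cells exposed to compound; seeding density 1,000 cells/well with 4 h settling beforehand. Luminescence, 15 sec read, taken 44 h post-infection following a 15 min RT substrate incubation.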
# Pf growth 96h – P. falciparum growth inhibition at 96 hours; AID 504834; Potency, µM (doses to about 28.7 µM), for the others: at the highest dose activity change, negative = inhibition, most hits filed as inhibitors; 320,000 tested, 6.9% active; P. falciparum luciferase reporter growth, 96 h; note: potency is the fitted concentration of half-maximal effect; % is set by controls: 0 for no effect and ±100 for the full control effect
#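 Two-generation exposure (96 h) targets delayed-death phenotype. Reporter parasites carrying integrated firefly luciferase, in red cells at 2% hematocrit and 0.05% parasitemia final, kept at 37 C, 5% CO2; luminescence loss indicates inhibition.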
# Cycloheximide cs – affects cycloheximide protein synthesis inhibition readout, counter-screen. max response, %. cell reporter, cycloheximide protein synthesis inhibition counterscreen. 300,000 tested, 12% active; in the data active = max response mostly above about 13%, no sharp cut-off; inactive = mostly below about 14%; note: read at 38.3 µM for the half of the compounds with a filed dose; 0% is about no effect
# Pf growth 48h – P. falciparum growth inhibition at 48 hours (one generation); 310,000 tested, 5.9% active; P. falciparum luciferase growth in erythrocytes, 48 h; Potency, µM (titrated, usually from 28.7 µM), for inactives: at the top dose activity change, negative = inhibition, most hits filed as inhibitors; note: potency is the fitted concentration of half-maximal effect; % is set by controls: 0 for no effect and ±100 for the full control effect
#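 A one-generation exposure of luciferase-tagged malaria parasites in RPMI 1640/Albumax erythrocyte culture, 37 C and 5% CO2. Inhibition is inferred from decreased luminescence after adding detection reagent.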
# AMA1 RON2 block – AMA1-RON2 (P. falciparum) interaction inhibition | AlphaScreen AMA1-biotinylated RON2 peptide binding | Potency, µM (series often up to 58.2 µM), inactives show top-dose activity change, negative = inhibition, most hits filed as inhibitors | 360,000 tested, 0.2% active;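 note: potency is the fitted concentration of half-maximal effect; 0% = vehicle wells and -100% = peptide control; nearly all actives have a fitted effect of over 45% in size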
#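 AMA1 (3D7) with his tag at 25 nM final met compounds first, then biotinylated RON2 peptide at 25 nM; detection used donor plus acceptor beads, 10 µg/mL apiece, read by AlphaScreen after 30 min at room temperature.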
# * = called active by the depositor; u = inconclusive; x = no result given; + = active, no number; [ ] = remark or other dose. In the library only some 21% were active in any assay of this set; here they are far more common. Unless noted, calls come from the whole dose curve; as a rule, active = well fitted curve in the direction sought with a large enough effect; inconclusive = small, poorly fitted or top-dose-only effect, or another doubt; inactive = no such curve, though single readings can be large; an effect the other way counts as inactive or inconclusive.
SMILES,Shiga toxin inh,HCV inhibitor,Pf growth 96h,Cycloheximide cs,Pf growth 48h,AMA1 RON2 block
C=CCOC(=O)N1CCC2CC1c1cc(-c3cccc(C)c3)ccc12 (configuration not stated),x,3%[8.37 µM],x,x,x,16%
O=C(CCCOC(=O)c1ccc(O)cc1O)c1ccc(Br)cc1,x,1%,5%,x,32%,-17%
Cc1cc(Nc2ccccc2)nn1C(=O)c1ccccc1,8,u,9.3µM*,1,x,12%
CCC1(c2ccc(F)cc2)NC(=O)N(CC(=O)NCc2ccccc2Cl)C1=O (configuration not stated),-14,-13%,10%,-5,-2%,-6%
Cc1ccc(N2C(=O)C(Cl)=C(N3CCN(C)CC3)C2=O)c(C)c1,1,14%,2.6µM*,-3,u,-4%
CC(=O)Nc1ccc(NC(=O)COC(=O)c2cc([N+](=O)[O-])ccc2N2CCOCC2)cc1,-5,-4%,10%,-2,-1%,10%
CNc1oc(-c2ccc(Cl)cc2)nc1C#N,178*,-10%,1%,37*,123%,-2%
Cc1ccc(NC(=O)C2CCN(S(=O)(=O)c3ccc4c(c3)OCCO4)CC2)nc1,x,-7%,6%,x,u,-5%
CCc1ccc2c(CN3CCC(C(=O)OC)CC3)cc(=O)oc2c1,21,23%,-4%,16*,x,-6%
CN(C)CCCNC(=O)OC1CC2CC1[C@H]1CCCCN1C2=O (some centres not stated),x,x,x,x,x,21%
COc1ccc([C@@H]2[C@@H]3C(=O)N(C(C)(C)C)C(=O)[C@@H]3[C@]3(Cc4ccc(Cl)cc4)C(=O)N(c4cccc(F)c4)C(=O)N23)cc1,x,-11%,9.3µM*,x,5.9µM*,5%
COC(=O)[C@H]1C[C@@]2(O)CN(S(=O)(=O)c3ccc(C)cc3)C[C@@]2(OC(=O)NC2CCCC2)C[C@H]1C(=O)OC,x,x,x,x,x,-12%
COc1cccc(C(O)c2ncc(-c3cccc(C(F)(F)F)c3)[nH]2)c1 (configuration not stated),x,x,x,x,x,-3%
C/C(=C\c1ccccc1)C(=O)Nc1cc(C)on1,98*,u,x,40*,u,5%
CCN(CC(=O)NCc1cccs1)c1ccc(S(=O)(=O)N2CCN(C)CC2)cn1,5,14%,1%,-2,-4%,-4%
CCOc1ccc(NC(=O)Nc2ccc3c(c2)nnn3C)cc1,13,4%,x,2,6%,3%
O=C(CSc1ccccc1)Nc1nc2ccccc2[nH]1,84*,-23%,125%,28*,123%,30%
CCOC(=O)N1CCN(C(=O)CN(C2CCCCC2)S(=O)(=O)c2ccc(C)cc2)CC1,9,9%,-4%,3,10µM*,2%
CC(C)N(C)c1ncnc2c1ncn2[C@H]1CN(Cc2ccc3c(c2)OCO3)C[C@@H](CO)O1,x,x,x,x,x,51%
NS(=O)(=O)c1ccc(CCNCc2cc(Cl)ccc2OCc2ccccc2)cc1,-5,22µM*,u,-3,u,-4%
C/C(=C\C(=O)c1ccccc1)NNC(=O)c1ccc(Cl)cc1,x,22%,0%,22*,-4%,67%
Cc1ccc(-c2nnc(SCC(C)C)n2C)cc1,138*,-3%,49%,34*,43%,0%
COc1ccccc1C(=O)Nc1cccc2cccnc12,42,u,-35%,39*,35%,19%
COc1ccc(NC(=O)CCOc2ccccc2)cc1,117*,-17%,117%,65*,155%,0%
C[n+]1c2n(c3ccccc31)N=C(c1ccccc1)CS2,31,-17%,u,2,2.1µM*,3%
SMILES,Shiga toxin inh,HCV inhibitor,Pf growth 96h,Cycloheximide cs,Pf growth 48h,AMA1 RON2 block
Cc1ccc2[nH]c(=O)c(CN(C(=O)c3cccs3)c3ccccc3)cc2c1,32,u,u,3,-2%,-1%
Cc1ccc(SCC(Cc2ccccc2)N2CCN(CCc3ccccc3)CCC2=O)cc1 (configuration not stated),-10,x,x,-2,x,x
COc1ccc(C2CC(c3ccc(OC)cc3OC(C)=O)=NN2C(=O)c2ccccc2)cc1 (configuration not stated),37,-49%,u,14*,0%[0.00184 µM],-10%
C=Cc1cc(F)c(S(=O)(=O)N2CCN(S(=O)(=O)c3ccc4c(c3)OCCO4)CC2)cc1F,-13,x,x,-10,x,x
CC(C)CC1NC(=O)c2cc3ccccc3cc2-n2c1nc1ccc(F)cc1c2=O (configuration not stated),x,x,x,x,x,34%
COc1ccc(/C=C2\SC(=S)N(CCC(=O)Nc3cccc(C(=O)O)c3)C2=O)cc1,5,11%,33%,0,20%,-15%
O=S(=O)(c1cccc2ccccc12)N1CCC2CC1c1cc(Cl)ccc12 (configuration not stated),x,-15%[8.37 µM],x,x,x,-1%
O=C(COC(=O)c1cccnc1SC(F)F)NC1CC1,x,19%,0%,x,-26%,0%
O=C1c2cc(Br)ccc2N(Cc2ccc(Br)cc2)S(=O)(=O)C1c1cc(Cl)c(Cl)cc1[N+](=O)[O-] (configuration not stated),x,13%,x,x,x,-6%
Cc1ccccc1NC(=O)COc1ccc(Br)cc1C,54*,-6%,u,41*,9%,3%
COc1ccc(C(OCCN2CCC[C@H](C(=O)O)C2)(c2ccc(OC)cc2)c2ccc(OC)cc2)cc1,3,x,x,-6,x,x
Nc1nccc(-c2cccs2)n1,4,9%,0%,11,u,10%
CCN(Cc1ccc2c(c1)OCO2)C(=O)/C=C/c1cccc(Br)c1,-4,-5%,1%,7,14%,-6%
c1ccc(-c2ccc(CN3C[C@@H]4C(c5ccccc5)C5(c6cccnc6)CC4(C5)[C@H]3c3ccccc3)cc2)cc1 (some centres not stated),-10,-1%[8.37 µM],4.1µM*,-2,2.9µM*,0%
COc1ccccc1NC(=O)COC(=O)C1CC2CCCC(C1)C2=O (configuration not stated),x,18%,x,x,x,-5%
Cn1ccnc1SCC(=O)Nc1ccc2ccccc2c1,48*,-1%,-8%,42*,192%,-12%
CCOC(=O)c1cnc(-n2[nH]c(C)cc2=O)[nH]c1=O,2,17%,u,7,-3%,1.6µM*
O=C(O)c1cc(-c2ccc3c(c2)OCO3)nc2ccc(Cl)cc12,30,22%,13%,8,28%,-7%
Cc1cc(C)c(O)c(NC(=S)NC(=O)Cc2ccccc2)c1,5,-12%,u,-1,u,130%
CC1(C)Cn2c(nnc2-c2cccc(O)c2)S1,66*,3%,12µM*,24*,44%,33%
CCOC(=O)c1nnn(-c2nonc2N)c1-c1ccc(OCC)cc1,-3,-4%,u,-1,13µM*,9%
CCNS(=O)(=O)c1ccc(CCC(=O)Nc2ccc3c(c2)OCCO3)cc1,x,6%,u,5,9.3µM*,0%

# Screens: PubChem, National Center for Advancing Translational Sciences (NCATS)
